Screening results: PubChem BioAssay, Broad Institute
EBV LMP1 NFkB = reduces LMP1-driven NF-kappaB luciferase signal. LMP1-induced NF-kappaB luciferase reporter cells, luminescence. inhibition, % at 12.5 µM. actives 0.69% (n = 350,000); in the data active = inhibition above about 41%; inconclusive = no clear call, values can overlap the other calls;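 note: 0% = neutral control wells and 100% = reference inhibitor control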
PGC1a acetyl inh = lowers PGC1a acetylation signal in U2OS cells; AlphaScreen anti-acetyl-lysine; with virally co-expressed GCN5 acetyltransferase; inhibition, % at 15.6 µM; actives 0.17% (n = 350,000); AID 651687;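 active = every replicate shows inhibition of at least 40%; inconclusive = mean inhibition at least 40% but some replicate below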;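 note: 0% = neutral control wells and 100% = positive control wells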
LGR2 inh = inhibitors of bursicon-induced Drosophila LGR2 receptor cAMP signaling. HEK293 LGR2, CRE-luciferase, bursicon-stimulated, 4 h. inhibition, % at 9.99 µM. actives 0.35% (n = 380,000);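 active = drop in luminescence signal, shown as inhibition above about 50% in the replicate tests, limit read from the data, passing the limit was not always enough; inconclusive = probably only some replicates passing the limit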;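 note: agonist challenge used bursicon conditioned medium at about half maximal strength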
TRPM1 prom inh = inhibitors of MITF-driven TRPM1 promoter in melanoma cells. SK-MEL-5 TRPM1 promoter luciferase, 24 h. actives 0.83% (n = 330,000). inhibition, % at 12.5 µM;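 active = mean inhibition across replicates of 60% or more, whatever share of single replicates reaches that level; inconclusive = some that reach 60%, reason not given; inactive = mean inhibition across replicates below 60%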
EWS-Fli inh = blocks EWS/Fli oncoprotein-driven transcription; A673 NR0B1-luciferase reporter, viability-normalised; inhibition, % at 12.6 µM; actives 0.67% (n = 350,000);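 active = mean inhibition of at least 50% after viability correction, with every replicate also passing that limit; inconclusive = mean reaches 50% but only one of two replicates passes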;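 note: firefly luciferase signal divided by Alamar Blue viability fluorescence both relative to DMSO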
PAX8 inh HTS = lowers PAX8-driven luciferase in RMG-I cells; RMG-I TPO-luciferase reporter, SteadyGlo, 24 h; inhibition, % at 12.6 µM; actives 1.2% (n = 360,000); AID 652154;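 active = mean replicate inhibition at least 60% with every replicate also reaching 60%; inconclusive = only one of the two criteria is met; inactive = mean below 60% and not all replicates reaching 60%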;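 note: luciferase light reporting Pax8 driven TPO promoter activity; plate controls were median of neutral control wells for no effect and mitoxantrone controls for full effect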
Starred values were filed as active, the others as inactive; ? = inconclusive; . = no result given. Most compounds without a hit are left out; they make up all but 2.2% or so of the library.

SMILES | EBV LMP1 NFkB | PGC1a acetyl inh | LGR2 inh | TRPM1 prom inh | EWS-Fli inh | PAX8 inh HTS
O=C(CCCN1C(=O)/C(=C\c2ccccc2)SC1=S)Nc1ccc(O)cc1 | 9 | 17 | -7 | 16 | 3 | 77*
CCOC(=O)C1=C(CN2CCSCC2)NC(=O)NC1c1ccc2c(c1)OCO2 (configuration not stated) | 1 | 0 | -2 | -2 | -3 | 10
COc1cc(/C=N\NC(=O)c2ccc(-c3ccccc3)cc2)cc(OC)c1O | 2 | . | -8 | -33 | -11 | 75*
CN(C)CC1CCC/C(=C\c2ccc(OC(=O)/C=C/c3ccccc3)cc2)C1=O (configuration not stated) | -13 | -6 | 2 | 69* | -5 | .
COc1ccccc1C#Cc1cnc2c(c1)C(=O)N([C@H](C)CO)C[C@@H](C)[C@@H](CN(C)C(C)=O)O2 | . | 3 | -35 | . | -17 | .
C[C@@H]1CN([C@@H](C)CO)C(=O)c2cc(NC(=O)Nc3ccc(C(F)(F)F)cc3)ccc2O[C@@H](C)CCCCO[C@H]1CN(C)S(=O)(=O)c1ccccc1 | . | -12 | 1 | . | 6 | 55
Cc1ccc(NC(=O)c2ccc(S(=O)(=O)N(C)c3ccccc3)cc2)cc1S(=O)(=O)N1CCOCC1 | 10 | -12 | 9 | 3 | 27 | 65*
Cc1ccccc1-c1cnc2c(c1)C(=O)N([C@H](C)CO)C[C@H](C)[C@H](CN(C)Cc1cccnc1)O2 | . | 4 | -1 | . | 0 | .
C[C@H]1CCCCO[C@@H](CN(C)Cc2ccc3c(c2)OCO3)[C@@H](C)CN([C@@H](C)CO)C(=O)c2cc(NC(=O)Nc3cccc4ccccc34)ccc2O1 | . | -21 | -14 | . | 46 | 36
OCCN1CCN(CC/C=C2/c3ccccc3Sc3ccc(Cl)cc32)CC1 | 80* | -13 | . | 0 | 4 | 9
Cc1cc(-n2c(C)cc(C(=O)CCl)c2C)no1 | 0 | . | 5 | 76* | 28 | -3
CCN1/C(=C/c2ccc3cc(C)ccc3[n+]2CC)Sc2ccccc21 | -6 | . | 27 | 101* | 48 | 93*
CCOc1cc(/C=C2\C(=N)N3N=C(S(=O)(=O)CC)SC3=NC2=O)ccc1OC(=O)c1ccco1 | -4 | -6 | -10 | 0 | 4 | -10
CCN(CC)Cc1c(O)ccc2c([N+](=O)[O-])c(C)n(-c3ccc(OC)cc3)c12 | 37 | 46* | . | 0 | . | .
O=C(Nc1nccs1)c1cc2c(s1)CCCCC2 | 52* | 13 | . | 46 | . | .
Cc1ccc(S(=O)(=O)CCC(=O)Nc2sccc2C(N)=O)cc1 | 4 | 0 | -1 | -11 | 0 | 8
CCCCC(=O)NC(c1ccc(N(C)C)cc1)c1ccc2cccnc2c1O (configuration not stated) | 34 | -4 | 12 | 61* | 42 | 86*
C[C@@H]1CN([C@H](C)CO)S(=O)(=O)c2ccc(-c3ccc(C#N)cc3)cc2O[C@H]1CN(C)Cc1ccccn1 | . | 12 | -6 | . | 53* | 65*
O=C(COC(=O)c1ccccc1C(=O)c1ccc(Cl)c([N+](=O)[O-])c1)NC1CCCCCC1 | 87* | -160 | . | 100* | . | 15
CCCCNC(=O)O[C@@H]1C[C@H]2CCCC(=O)N3CC[C@@H](C1)[C@@H]23 | -7 | 5 | -4 | -3 | -5 | -3
COc1cccc(S(=O)(=O)N(C)C[C@@H]2OCc3ccccc3-c3c(n(C)c4ccccc34)C(=O)N([C@H](C)CO)C[C@H]2C)c1 | . | -7 | 0 | . | 20 | 44
COc1ccc2c3c([nH]c2c1)[C@H](CO)N(Cc1cccc(F)c1)CC31CCN(C(C)=O)CC1 | . | -12 | -26 | . | 18 | -17
O=C(c1cn(Cc2ccccc2)nc1-c1ccccc1)N1CCN(c2ccccn2)CC1 | 24 | -20 | -2 | 24 | 54* | 14
COc1ccc(C=Cc2ccc3ccccc3n2)c(OC)c1 | 45* | . | -22 | . | 49 | -93
CN1c2ccc(Br)cc2[C@@H]2[C@@H](CCN2C(=O)Nc2ccc(F)cc2)[C@H]1CO | . | 10 | 30 | . | 4 | -8
SMILES | EBV LMP1 NFkB | PGC1a acetyl inh | LGR2 inh | TRPM1 prom inh | EWS-Fli inh | PAX8 inh HTS
CCC[C@H](CN[C@@H](CNC)[C@H](C)O)NCCc1ccc(OC)cc1 | -4 | -3 | -1 | -4 | -7 | -11
COc1cccc(-c2nc3n(n2)C(c2cccs2)C(C(=O)Nc2cccnc2)=C(C)N3)c1 (configuration not stated) | 50* | . | 11 | 11 | -2 | 11
Cn1cccc1C(=O)Nc1nc(-c2ccccn2)cs1 | 42* | 1 | . | -14 | . | .
COc1ccc(C(=O)Nc2ccc(N3CCCC3)cc2)cc1 | 11 | -12 | . | -3 | . | .
CC(C)NC(=O)N(C)C[C@H]1Oc2ccc(NS(=O)(=O)c3ccccc3)cc2CC(=O)N([C@H](C)CO)C[C@@H]1C | . | -3 | 2 | . | 1 | 10
C[C@H](CO)N1C[C@H](C)[C@@H](CN(C)S(=O)(=O)c2ccccc2)Oc2ccc(NC(=O)Cc3ccccc3)cc2CC1=O | . | 2 | 1 | . | 11 | 9
Cc1noc(C)c1S(=O)(=O)Nc1ccc2c(c1)C(=O)N([C@@H](C)CO)C[C@@H](C)[C@@H](CN(C)Cc1ccc(Cl)c(Cl)c1)OCCCC[C@@H](C)O2 | . | -21 | 1 | . | 14 | 65*
Cc1ccc(C(=O)O/N=C(\N)c2ccccn2)cc1C | 56* | -13 | 98* | 52 | 74* | 83*
Oc1ccc(/C=N/Nc2nccnc2Cl)c(O)c1 | 33 | 28 | . | -4 | . | 6
C[C@H](CO)N1C[C@H](C)[C@H](CN(C)Cc2cncnc2)Oc2cc(C#CC3CC3)ccc2S1(=O)=O | . | -6 | -3 | . | 0 | .
CC(C)Cn1c(-c2cccc(S(=O)(=O)N3CCOCC3)c2)n[nH]c1=S | 71* | 4 | -12 | -6 | 0 | 0
CCOc1ccccc1NC(=O)Nc1ccc2c(c1)OCO2 | 1 | . | -16 | -21 | -46 | -24
O=C(CNc1cccc2ccccc12)N/N=C/c1ccc([N+](=O)[O-])o1 | -6 | . | 19 | 75* | 36 | 49
C[C@H]1CN([C@@H](C)CO)C(=O)Cc2cc(NC(=O)CCCCCC(=O)Nc3ccccc3N)ccc2O[C@@H]1CN(C)C(=O)Nc1ccc(C(F)(F)F)cc1 | . | -5 | 6 | . | -8 | -3
COc1cccc(S(=O)(=O)Nc2ccc3c(c2)[C@H]2C[C@@H](CC(=O)NCc4ccc(Cl)cc4)O[C@H](CO)[C@H]2O3)c1 | . | -4 | -3 | . | 32 | 63*
CCOC(=O)c1cnc(Nc2nc3ccccc3o2)nc1C | 65* | -6 | 82* | 57 | . | .
C=CCn1c(C)c(C(C)=O)c(N2CCN(C(c3ccccc3)c3ccccc3)CC2)nc1=S | 55* | . | -15 | 2 | 15 | 4
Cc1occc1-c1n[nH]c(=S)n1-c1ccccc1 | 3 | -4 | -3 | 3 | 14 | 16
CN(C)CC(=O)N1[C@@H]2c3ccc(-c4ccncc4)c(=O)n3C[C@H]1[C@H](CO)[C@H]2C(=O)NC1CCC1 | . | . | 8 | . | -5 | -3
C[C@@H]1CN([C@@H](C)CO)C(=O)c2cc(NS(=O)(=O)c3ccc(F)cc3)ccc2O[C@@H]1CN(C)Cc1ccc(C(F)(F)F)cc1 | . | -8 | -5 | . | 75* | 107*
COc1ccc(/C=C2\SC(=Nc3ccccc3OC)NC2=O)cc1 | -16 | -5 | -5 | -1 | 4 | 24
CN(C)CCCNc1cc(O)c2ncccc2c1 | -4 | 13 | 97* | 55 | -7 | 5
CCOc1ccc(NC(=O)c2ccc(N3CC4CC(C3)c3cccc(=O)n3C4)c(NC(=O)c3cccnc3)c2)cc1 (configuration not stated) | 61* | -9 | -2 | -6 | 3 | 7
